Reference: PubChem BioAssay AID1159580 (chemical genetic matrix, 2015)
Several values for one entry are separate records, joined by “and”; a condition that tells them apart may be missing. Equal values may be shown once. About 2,000 (36%) of roughly 5,500 compounds were called active. Inconclusive results (about 18%) are left out. No stated cut-off is given here; in the data, active means normalized growth mostly below about 0.91 (no sharp cut-off); inconclusive means no clear call, values can overlap the other calls; inactive means mostly above about 0.92. This is one part of the list.

Experiment: chemical genetic growth profiling, strain panel (AID 1159580);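 further: tested at 20 µM; growth read once vehicle control cultures reached saturation at 30 °C; 1 = growth at the plate median or of vehicle wells; lower values mean less growth of the strain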
Settings: growth OD
[1] = S. cerevisiae deletion strains, locus YBR021W, strain FUR4, active compounds read low
[2] = S. cerevisiae deletion strains, locus YBR229C, strain ROT2, active compounds read low
[3] = S. cerevisiae deletion strains, locus YCL029C, strain bik1, active compounds read low
[4] = S. cerevisiae deletion strains, locus YDL035C, strain GPR1, active compounds read low
[5] = S. cerevisiae deletion strains, locus YDL074C, strain BRE1, active compounds read low
[6] = S. cerevisiae deletion strains, locus YDL101C, strain DUN1, active compounds read low
[7] = S. cerevisiae deletion strains, locus YDL185W, strain tfp1, active compounds read low
[8] = S. cerevisiae deletion strains, locus YDL192W, strain arf1, active compounds read low
[9] = S. cerevisiae deletion strains, locus YDR101C, strain arx1, active compounds read low
[10] = S. cerevisiae deletion strains, locus YDR162C, strain NBP2, active compounds read low
[11] = S. cerevisiae deletion strains, locus YDR318W, strain mcm21, active compounds read low
[12] = S. cerevisiae deletion strains, locus YDR388W, active compounds read low
[13] = S. cerevisiae deletion strains, locus YDR502C, strain sam2, active compounds read low
[14] = S. cerevisiae deletion strains, locus YEL061C, strain CIN8, active compounds read low
[15] = S. cerevisiae deletion strains, locus YER110C, active compounds read low
[16] = S. cerevisiae deletion strains, locus YER155C, strain BEM2, active compounds read low
[17] = S. cerevisiae deletion strains, locus YER167W, strain BCK2, active compounds read low
[18] = S. cerevisiae deletion strains, locus YGL078C, strain dbp3, active compounds read low
[19] = S. cerevisiae deletion strains, locus YGL086W, strain mad1, active compounds read low
[20] = S. cerevisiae deletion strains, locus YGL248W, strain PDE1, active compounds read low
[21] = S. cerevisiae deletion strains, locus YGR135W, strain pre9, active compounds read low
[22] = S. cerevisiae deletion strains, locus YGR252W, strain gcn5, active compounds read low
[23] = S. cerevisiae deletion strains, locus YHR079C, strain IRE1 (second series), active compounds read low
[24] = S. cerevisiae deletion strains, locus YHR094C, strain hxt1, active compounds read low
[25] = S. cerevisiae deletion strains, locus YHR129C, strain ARP1, active compounds read low
[26] = S. cerevisiae deletion strains, locus YHR200W, strain rpn10, active compounds read low
[27] = S. cerevisiae deletion strains, locus YIL066C, strain RNR3, active compounds read low
[28] = S. cerevisiae deletion strains, locus YIL073C, strain SPO22, active compounds read low
[29] = S. cerevisiae deletion strains, locus YIL125W, strain kgd1, active compounds read low
[30] = S. cerevisiae deletion strains, locus YIR030C, strain dcg1, active compounds read low
[31] = S. cerevisiae deletion strains, locus YJL095W, strain BCK1, active compounds read low
[32] = S. cerevisiae deletion strains, locus YJL134W, strain LCB3, active compounds read low
[33] = S. cerevisiae deletion strains, locus YJL168C, strain set2, active compounds read low
[34] = S. cerevisiae deletion strains, locus YJL187C, strain SWE1 (second series), active compounds read low
[35] = S. cerevisiae deletion strains, locus YKL009W, strain mrt4, active compounds read low
[36] = S. cerevisiae deletion strains, locus YKL068W, active compounds read low
[37] = S. cerevisiae deletion strains, locus YKL085W, strain MDH1 (second series), active compounds read low
[38] = S. cerevisiae deletion strains, locus YKL085W, strain MDH1, active compounds read low
[39] = S. cerevisiae deletion strains, locus YKR001C, strain vps1, active compounds read low
[40] = S. cerevisiae deletion strains, locus YLR039C, strain RIC1, active compounds read low
[41] = S. cerevisiae deletion strains, locus YLR058C, strain SHM2, active compounds read low
[42] = S. cerevisiae deletion strains, locus YLR102C, strain apc9, active compounds read low
[43] = S. cerevisiae deletion strains, locus YLR268W, strain sec22, active compounds read low
[44] = S. cerevisiae deletion strains, locus YLR371W, strain rom2, active compounds read low
[45] = S. cerevisiae deletion strains, locus YLR418C, strain cdc73, active compounds read low
[46] = S. cerevisiae deletion strains, locus YML016C, strain PPZ1, active compounds read low
[47] = S. cerevisiae deletion strains, locus YML032C, strain rad52, active compounds read low
[48] = S. cerevisiae deletion strains, locus YML124C, strain tub3, active compounds read low
[49] = S. cerevisiae deletion strains, locus YMR078C, strain ctf18, active compounds read low
[50] = S. cerevisiae deletion strains, locus YMR223W, strain ubp8, active compounds read low
[51] = S. cerevisiae deletion strains, locus YMR307W, strain GAS1, active compounds read low
[52] = S. cerevisiae deletion strains, locus YNL067W, strain RPL9B, active compounds read low
[53] = S. cerevisiae deletion strains, locus YNL233W, strain BNI4, active compounds read low
[54] = S. cerevisiae deletion strains, locus YNL250W, strain rad50, active compounds read low
[55] = S. cerevisiae deletion strains, locus YNL271C, strain bni1, active compounds read low
[56] = S. cerevisiae deletion strains, locus YNL298W, strain CLA4, active compounds read low
[57] = S. cerevisiae deletion strains, locus YNL307C, strain MCK1, active compounds read low
[58] = S. cerevisiae deletion strains, locus YNR052C, strain pop2, active compounds read low
[59] = S. cerevisiae deletion strains, locus YOL012C, strain htz1
[60] = S. cerevisiae deletion strains, locus YOL147C, strain pex11, active compounds read low
[61] = S. cerevisiae deletion strains, locus YOR061W, strain CKA2, active compounds read low
[62] = S. cerevisiae deletion strains, locus YOR069W, strain VPS5, active compounds read low
[63] = S. cerevisiae deletion strains, locus YOR136W, strain idh2, active compounds read low
[64] = S. cerevisiae deletion strains, locus YOR144C, strain elg1, active compounds read low
[65] = S. cerevisiae deletion strains, locus YOR184W, strain ser1, active compounds read low
[66] = S. cerevisiae deletion strains, locus YOR316C, strain cot1, active compounds read low
[67] = S. cerevisiae deletion strains, locus YPR119W, strain clb2, active compounds read low
[68] = S. cerevisiae deletion strains, locus YPR141C, strain kar3, active compounds read low
[69] = S. cerevisiae deletion strains, locus YPR163C, strain tif3, active compounds read low
[70] = S. cerevisiae deletion strains, locus YPR167C, strain met16, active compounds read low
[71] = S. cerevisiae deletion strains, strain wtn01, active compounds read low

Measured: normalized growth

COc1cc(C(=O)O)c2c(c1C)OC(=O)c1c(C)cc(O)c(C=O)c1O2
active: [29] 0.927 | [36] 0.928 | [37] 0.911 | [38] 0.911 | [55] 0.917 | [56] 0.898
inactive: [1] 0.989 | [2] 0.997 | [3] 1 | [4] 0.977 | [5] 0.943 | [6] 1 | S. cerevisiae deletion strains, locus YDL134C, strain PPH21, active compounds read low 0.986 | [7] 0.93 | [8] 0.991 | [9] 1.01 | S. cerevisiae deletion strains, locus YDR150W, strain NUM1, active compounds read low 0.997 | [10] 0.969 | [11] 1.01 | [12] 0.986 | [13] 1 | [14] 0.993 | [15] 0.969 | [16] 1.02 | [17] 1.01 | [18] 0.954 | [19] 0.986 | [20] 1.01 | [21] 0.988 | [22] 1.05 | [23] 0.988 | [24] 0.989 | [25] 1 | [26] 0.994 | [27] 0.998 | [28] 0.948 | [30] 0.983 | [31] 0.998 | [32] 0.996 | [33] 0.972 | [34] 0.969 | [35] 0.974 | [39] 0.971 | [40] 0.929 | [41] 1.01 | [42] 0.984 | [43] 0.956 | [44] 0.955 | [45] 0.939 | [46] 0.986 | [47] 0.996 | [48] 0.998 | [49] 0.975 | [50] 0.984 | S. cerevisiae deletion strains, locus YMR263W, strain SAP30, active compounds read low 0.991 | [51] 0.923 | [52] 0.997 | S. cerevisiae deletion strains, locus YNL128W, strain TEP1, active compounds read low 0.955 | [53] 1.01 | [54] 0.919 | [57] 0.989 | [58] 0.978 | [59] 0.7 | [60] 1.01 | [61] 0.999 | [62] 0.995 | [63] 1.02 | [64] 0.985 | [65] 0.975 | [66] 0.977 | S. cerevisiae deletion strains, locus YPL055C, strain LGE1, active compounds read low 0.973 | [67] 0.977 | [68] 0.942 | [69] 0.985 | [70] 1.01 | [71] 0.987

Cc1cc(O)c(C=O)c2c1C(=O)Oc1c(C)c(O)c3c(c1O2)C(O)OC3=O (stereo unspecified)
inactive: [1] 1.03 | [2] 1 | [3] 0.981 | [4] 0.944 | [5] 0.956 | [6] 0.955 | [7] 0.954 | [8] 0.992 | [9] 0.994 | [10] 0.948 | [11] 0.98 | [12] 0.98 | [13] 0.974 | [14] 0.975 | [15] 0.971 | [16] 1.02 | [17] 0.993 | [18] 0.989 | [19] 0.966 | [20] 1 | S. cerevisiae deletion strains, locus YGR078C, strain PAC10, active compounds read low 0.988 | [21] 0.951 | S. cerevisiae deletion strains, locus YGR229C, strain SMI1, active compounds read low 1.03 | [22] 1.02 | S. cerevisiae deletion strains, locus YHR030C, strain SLT2, active compounds read low 0.984 and 0.994 | [23] 0.97 | S. cerevisiae deletion strains, locus YHR079C, strain IRE1, active compounds read low 0.983 | [24] 0.971 | [25] 0.963 | [26] 0.983 | [27] 0.962 | [28] 0.831 | [29] 0.974 | [30] 0.995 | [31] 1.02 and 0.991 | [32] 0.986 | [33] 0.969 | [34] 0.88 | S. cerevisiae deletion strains, locus YJR043C, strain POL32, active compounds read low 0.973 | S. cerevisiae deletion strains, locus YJR066W, strain TOR1, active compounds read low 0.965 | [35] 0.933 | [36] 0.98 | [37] 0.974 | [38] 0.974 | [39] 1.01 | [40] 0.996 | [41] 0.937 | [42] 0.986 | S. cerevisiae deletion strains, locus YLR113W, strain HOG1, active compounds read low 0.984 | [43] 0.965 | S. cerevisiae deletion strains, locus YLR330W, strain CHS5, active compounds read low 0.99 | [44] 0.948 | [45] 0.999 | [46] 0.957 | [47] 0.995 | [48] 0.975 | [49] 0.959 | [50] 0.966 | [51] 1.14 | [52] 0.981 | S. cerevisiae deletion strains, locus YNL153C, strain GIM3, active compounds read low 0.959 | S. cerevisiae deletion strains, locus YNL183C, strain NPR1, active compounds read low 0.944 | [53] 1.03 | [54] 0.963 | [55] 0.946 | [56] 0.986 | [57] 0.978 | [58] 0.955 | [59] 0.674 | [60] 0.97 | [61] 0.963 | [62] 0.982 | [63] 0.985 | [64] 0.974 | [65] 1.01 | S. cerevisiae deletion strains, locus YOR231W, strain MKK1, active compounds read low 0.982 | [66] 0.984 | S. cerevisiae deletion strains, locus YPL241C, strain CIN2, active compounds read low 0.994 | S. cerevisiae deletion strains, locus YPL256C, strain CLN2, active compounds read low 0.928 | [67] 0.979 | [68] 0.969 | [69] 0.993 | [70] 0.983 | [71] 0.963 | S. cerevisiae strains, strain wild type, active compounds read low 0.907
